Results published in PubChem BioAssay (NCATS).
Several values for one entry are separate records, joined by “and”; a condition that tells them apart may be missing. Equal values may be shown once. Records with an inconclusive call do not appear. Where a structure was tested more than once in an assay, its records may differ in their call. Activity calls are given as the source filed them. Calls follow the shape of the dose curve; as a rule, active = well fitted inhibition curve with a large enough effect; inconclusive = small, poorly fitted or top-dose-only effect; inactive = flat fitted curve, though single readings scatter.

Assays:
CRL-7250 = normal cell line; assay: Cytotoxic Profiling of Annotated Libraries Using Quantitative High-Throughput Screening (AID 1296008); conditions: Five cell lines viability, CellTiter-Glo ATP luminescence, 48-72 h; max response: active compounds read low; as to max response: % is scaled to controls: 0 for no effect and ±100 for the full control effect
Summary of the method: (§1)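 Cells exposed to compounds for 48 or 72 hr at 37 degrees Celsius. Viability read as ATP-coupled luminescence with CellTiter-Glo after 10 min at room temperature.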

HEK293 = assay: as above; conditions: Five cell lines viability, CellTiter-Glo ATP luminescence, 48-72 h; max response: active compounds read low
Summary of the method: as §1

HaCat [1] = assay: as above; conditions: Five cell lines viability, CellTiter-Glo ATP luminescence, 48-72 h; max response: active compounds read low
Summary of the method: as §1

KB-3-1 = assay: as above; conditions: Five cell lines viability, CellTiter-Glo ATP luminescence, 48-72 h; max response: active compounds read low
Summary of the method: as §1

NIH3T3 = assay: as above; conditions: Five cell lines viability, CellTiter-Glo ATP luminescence, 48-72 h; max response: active compounds read low
Summary of the method: as §1

HACAT [2] = assay: qHTS assay to identify novel small-molecules to repurpose for Merkel cell carcinoma treatment (AID 1296009); conditions: MCC and control cell lines, CellTiter-Glo viability, 72 h; at 44.8 µM (top of the series) unless noted
Summary of the method: (§2)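 Cells were incubated with compound for 72 hr at 37 degree celsius before CellTiter-Glo addition. Luminescence was normalized with no-cell wells as full cytotoxicity and DMSO as baseline.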

MCC-13 = assay: as above; conditions: MCC and control cell lines, CellTiter-Glo viability, 72 h; series mostly up to 46 µM
Summary of the method: as §2

MCC-26 = assay: as above; conditions: MCC and control cell lines, CellTiter-Glo viability, 72 h; series mostly up to 46 µM
Summary of the method: as §2

MKL-1 = assay: as above; conditions: MCC and control cell lines, CellTiter-Glo viability, 72 h; series mostly up to 46 µM
Summary of the method: as §2

MKL-2 = assay: as above; conditions: MCC and control cell lines, CellTiter-Glo viability, 72 h; series mostly up to 46 µM
Summary of the method: as §2

PAD = assay: qHTS profiling for inhibitors of Plasmodium falciparum proliferation (AID 504749); conditions: P. falciparum in erythrocytes, SYBR Green DNA, 72 h; series mostly up to 28.7 µM
Summary of the method: (§3)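 Readout was DNA-dye fluorescence from lysed cultures, ex 485/em 535 nm. Parasitized red cells had grown 72 h with compound; data scaled between 0.29 uM artemisinin and DMSO wells and corrected using vehicle-only plates.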

PC15 = assay: as above; conditions: P. falciparum in erythrocytes, SYBR Green DNA, 72 h; series mostly up to 28.7 µM
Summary of the method: as §3

PC26 = assay: as above; conditions: P. falciparum in erythrocytes, SYBR Green DNA, 72 h; series mostly up to 28.7 µM
Summary of the method: as §3

PC49 = assay: as above; conditions: P. falciparum in erythrocytes, SYBR Green DNA, 72 h; series mostly up to 28.7 µM
Summary of the method: as §3

SC27B = assay: as above; conditions: P. falciparum in erythrocytes, SYBR Green DNA, 72 h; series mostly up to 28.7 µM
Summary of the method: as §3

TAB109 = assay: as above; conditions: P. falciparum in erythrocytes, SYBR Green DNA, 72 h; series mostly up to 28.7 µM
Summary of the method: as §3

TAB113 = assay: as above; conditions: P. falciparum in erythrocytes, SYBR Green DNA, 72 h; series mostly up to 28.7 µM
Summary of the method: as §3

TAB165 = assay: as above; conditions: P. falciparum in erythrocytes, SYBR Green DNA, 72 h; series mostly up to 28.7 µM
Summary of the method: as §3

W2 = assay: as above; conditions: P. falciparum in erythrocytes, SYBR Green DNA, 72 h; series mostly up to 28.7 µM
Summary of the method: as §3

HEK293T = assay: qHTS assay to identify novel small-molecules to repurpose for Merkel cell carcinoma treatment (AID 1296009); conditions: MCC and control cell lines, CellTiter-Glo viability, 72 h; at 44.8 µM (top of the series)
Summary of the method: as §2
Also: nearly all actives have a fitted effect of over 60% in size.
Potency is read from the fitted curve at half-maximal effect.

CC(C)C(=O)Oc1ccc(CO)cc1[C@H](CCN(C(C)C)C(C)C)c1ccccc1
inactive: max response (CRL-7250) -3.71% and 3.58% | max response (HEK293) -22.5% and -1.3% | max response (HaCat [1]) -23.8% | outcome (HaCat [1]) | max response (KB-3-1) -1.04% and 2.37% | max response (NIH3T3) -3.14% | outcome (NIH3T3) | outcome (HACAT [2]) | Potency (MCC-13) | Potency (MCC-26) | Potency (MKL-1) | Potency (MKL-2)

CCN1CCC[C@H]1CNC(=O)c1cc(S(N)(=O)=O)ccc1OC
inactive: outcome (PAD) | outcome (PC15) | Potency (PC26) | outcome (PC49) | Potency (SC27B) | outcome (TAB109) | Potency (TAB113) | Potency (TAB165) | Potency (W2) | max response (CRL-7250) -0.0938% and -2.14% | outcome (HEK293) | max response (HaCat [1]) -3.98% | outcome (HaCat [1]) | max response (KB-3-1) -2.45% | outcome (KB-3-1) | max response (NIH3T3) 0.0033% and 0.419% | outcome (HACAT [2]) | outcome (HEK293T) | Potency (MCC-13) | Potency (MCC-26) | Potency (MKL-1) | Potency (MKL-2)

O=C(O)c1ccccc1C(=O)Nc1ccc(-c2ccccc2)cc1
inactive: max response (CRL-7250) 4.68% | max response (HEK293) -10.6% | outcome (HaCat [1]) | max response (KB-3-1) 9.98% | outcome (KB-3-1) | outcome (NIH3T3) | outcome (HACAT [2]) | Potency (MCC-13) | Potency (MCC-26) | Potency (MKL-1) | Potency (MKL-2)

COc1ccc2c(Oc3ccc(NC(=O)c4c(C)n(CC(C)(C)O)n(-c5ccccc5)c4=O)nc3)ccnc2c1
active: Potency (CRL-7250) 18.4 µM | Potency (HaCat [1]) 11.6 µM | Potency (NIH3T3) 3.66 µM
inactive: max response (CRL-7250) -5.8% | max response (HEK293) 3.25% | max response (HaCat [1]) -3.13% | max response (KB-3-1) 3.31% | Potency (MCC-13) | Potency (MCC-26) | Potency (MKL-1) | Potency (MKL-2)

CN(C)CCC(c1ccccc1)c1ccccn1 (stereo not drawn)
inactive: outcome (PAD) | outcome (PC15) | Potency (SC27B) | Potency (TAB113) | Potency (TAB165) | max response (CRL-7250) -4.39% | max response (HEK293) -3.33% | outcome (HEK293) | outcome (HaCat [1]) | max response (KB-3-1) -8.17% and 1.69% | outcome (HACAT [2]) | outcome (HEK293T) | Potency (MCC-13) | Potency (MCC-26) | Potency (MKL-1) | Potency (MKL-2)
active: Potency (W2) 4.26 µM

COc1ccc(C2CC(c3ccccc3)=NN2c2ccc(S(N)(=O)=O)cc2)cc1 (stereo not drawn)
inactive: max response (CRL-7250) -2.01% | max response (HaCat [1]) 3.54% and 1.7% | max response (KB-3-1) -15.8% | max response (NIH3T3) -14.6% and -17.5% | Potency (MCC-13) | Potency (MKL-1) | Potency (MKL-2)
active: Potency (CRL-7250) 10.5 µM

CC(C)(C)c1cc(C(=O)O)c(NC(=O)Nc2ccc3[nH]ncc3c2)s1
inactive: max response (CRL-7250) -5.25% and -2.72% | max response (HEK293) -1.74% and 1.5% | max response (HaCat [1]) -3.43% | outcome (HaCat [1]) | max response (KB-3-1) -9% | outcome (KB-3-1) | max response (NIH3T3) -6.15% | outcome (NIH3T3) | outcome (HACAT [2]) | Potency (MCC-13) | Potency (MCC-26) | Potency (MKL-1) | Potency (MKL-2)

C[C@@H](O)[C@H]1C(=O)N2C(C(=O)O)=C(S[C@@H]3CN[C@H](C(=O)N(C)C)C3)[C@H](C)[C@H]12
inactive: outcome (PAD) | outcome (PC15) | Potency (PC26) | outcome (PC49) | Potency (SC27B) | outcome (TAB109) | Potency (TAB113) | Potency (TAB165) | Potency (W2) | max response (CRL-7250) 3.74% | outcome (CRL-7250) | outcome (HEK293) | max response (HaCat [1]) -2.71% | outcome (HaCat [1]) | max response (KB-3-1) -4.18% | max response (NIH3T3) -2.02% and 0.837% | outcome (HACAT [2]) | outcome (HEK293T) | Potency (MCC-13) | Potency (MCC-26) | Potency (MKL-1) | Potency (MKL-2)

Cc1cnc(C(=O)O)c[n+]1[O-]
inactive: outcome (PAD) | outcome (PC15) | Potency (PC26) | outcome (PC49) | Potency (SC27B) | outcome (TAB109) | Potency (TAB113) | Potency (TAB165) | Potency (W2) | max response (CRL-7250) 4.3% | outcome (HEK293) | outcome (HaCat [1]) | max response (KB-3-1) 1.54% and 2.87% and -1.62% | outcome (KB-3-1) | max response (NIH3T3) -3.95% | outcome (HACAT [2]) | outcome (HEK293T) | Potency (MCC-13) | Potency (MCC-26) | Potency (MKL-1)

O=C(Nc1ccccc1-c1cn2c(CN3CCNCC3)csc2n1)c1cnc2ccccc2n1
inactive: max response (HaCat [1]) 4.92% | outcome (HaCat [1]) | outcome (HACAT [2])
active: Potency (CRL-7250) 26.4 µM | Potency (HEK293) 23.5 µM | Potency (NIH3T3) 29.6 µM | Potency (MCC-26) 33.2 µM

OC[C@@H](O)[C@H](O)[C@H](O)[C@@H](O)CO
inactive: max response (CRL-7250) 3.59% and -3.14% | outcome (HEK293) | outcome (HaCat [1]) | max response (KB-3-1) -5.61% and 12.2% | outcome (NIH3T3) | outcome (HACAT [2]) | outcome (HEK293T) | Potency (MCC-13) | Potency (MKL-1) | Potency (MKL-2)

O=C1NCC2(CCN(CCc3ccccc3)CC2)O1
inactive: outcome (PAD) | outcome (PC15) | Potency (PC26) | outcome (PC49) | Potency (SC27B) | outcome (TAB109) | Potency (TAB113) | Potency (TAB165) | Potency (W2) | outcome (CRL-7250) | outcome (HEK293) | outcome (HaCat [1]) | max response (KB-3-1) 9.9% | outcome (NIH3T3) | outcome (HACAT [2]) | outcome (HEK293T) | Potency (MCC-13) | Potency (MCC-26) | Potency (MKL-1) | Potency (MKL-2)
